Hits are enriched below; roughly 4.6% of the tested compounds scored in any of these assays.
NLRP3 yeast inh – NALP3 inflammasome inhibitors in reconstituted yeast, primary screen, luminescence, uHTS; Yeast reconstituted NLRP3/ASC/caspase-1, beta-gal luminescence, 24 h; inhibition, % at 10 µM; 0.39% of 330,000 active; AID 2825, 2010;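 active = inhibition of 50% or more; inactive = inhibition below 50%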
TIM10 inh – growth inhibitors of isogenic TIM10 control yeast, primary screen, counter-screen for tim10-1 yeast inhibitor project, luminescence, uHTS | inhibition, % at 10 µM | 1.4% of 330,000 active | S. cerevisiae TIM10 strain growth, BacTiter-Glo luminescence, 24 h | AID 463195, 2010;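 active = inhibition of 40% or more at the single tested concentration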;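 also: wild-type TIM10 isogenic control strain grown at permissive 25 °C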
PfHsp90 yeast 2 – growth inhibition of PfHsp90-expressing yeast, primary screen, antimalarial PfHsp90 inhibitor project, S. cerevisiae, BacTiter-Glo luminescence, single point, set 2 | BacTiter-Glo ATP, 48 h; yeast lacking PDR1 and PDR3 efflux regulators | inhibition, % at 9.4 µM | 0.32% of 310,000 active;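 active = every replicate shows inhibition above about 80%, whatever the replicate mean, limit read from the data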
tim10-1 inh – growth inhibitors of tim10-1 mutant yeast, primary screen, luminescence, uHTS. S. cerevisiae tim10-1 ts strain growth, BacTiter-Glo, 24 h. inhibition, % at 20 µM. 2.2% of 330,000 active. AID 463190, 2010;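 active = inhibition of at least 40%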;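 also: mutant grown at 25 °C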
SKKanGAS inh – S. pyogenes SKKanGAS growth inhibitors in kanamycin, primary screen, streptokinase expression inhibitor project, SKKanGAS strain, BacTiter-Glo luminescence; inhibition, % at 7.5 µM; 6 h; 1.3% of 300,000 active;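 active = mean replicate score, as percent of positive control median, at least 50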;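 also: strain carries kanamycin resistance gene driven by streptokinase promoter and grows in 40 µg/ml kanamycin; loss of luminescence reflects streptokinase promoter inhibition or plain growth inhibition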
tim23-1 inh – growth inhibitors of tim23-1 mutant yeast, primary screen, luminescence, uHTS; inhibition, % at 20 µM; 1.3% of 330,000 active; S. cerevisiae tim23-1 growth, BacTiter-Glo luminescence, 24 h;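 active = growth inhibition of the mutant yeast at or above 50%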;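 also: temperature-sensitive mutant grown at 25 °C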
tim10 confirm – growth inhibitors of wild-type TIM10 yeast, confirmation, counter-screen for tim10-1 synthetic lethality project, single concentration, luminescence, S. cerevisiae; shares compounds with TIM10 inh; AID 463215, 2010; 63% of 4,600 active; inhibition, % at 10 µM; S. cerevisiae tim10 strain growth, BacTiter-Glo luminescence, 24 h;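 active = inhibition of yeast growth at or above a set limit in either of two replicates at 10 µM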; also: this counterscreen used the strain with wild-type TIM10
A number is an active result; i = inactive; nt = no result shown.

SMILES | NLRP3 yeast inh | TIM10 inh | PfHsp90 yeast 2 | tim10-1 inh | SKKanGAS inh | tim23-1 inh | tim10 confirm
Cc1ccc(S(=O)(=O)N2CCN(C(=O)CN3CCN(c4ccc(O)cc4)CC3)CC2)cc1 | nt | nt | i | nt | nt | nt | nt
NC(=O)NCC(c1ccccc1)C1CCCCC1 (stereo not given) | i | i | i | i | i | i | nt
Cc1ccc(Cn2ncc3c(NN)ncnc32)cc1 | i | i | i | i | i | i | nt
O=C(CCCN1C(=O)/C(=C\c2cccc(Br)c2)SC1=S)Nc1cccnc1 | i | 44.8 | i | i | i | i | i
N#Cc1ccc(-c2nc3ccc(Br)cc3c(=O)n2O)cc1 | i | i | i | i | i | i | nt
COc1ccc(NC(=S)NCCc2ccc(Cl)cc2)c(OC)c1 | i | 41.0 | i | i | i | i | i
CCc1nnc(NC(=O)C2COc3ccccc3O2)s1 (stereo not given) | i | i | i | i | i | i | nt
CN(Cc1ccccc1)C(=O)c1cccc(NC(=O)Cc2ccc(NC(=O)C3CCCN(C(=O)C4CCCC4)C3)cc2)c1 (stereo not given) | nt | nt | i | nt | nt | nt | nt
O=C(O)c1cc(S(=O)(=O)NCC2COc3ccccc3O2)ccc1Cl (stereo not given) | i | i | i | i | nt | i | nt
COc1cc2cc(CCCOC(=O)c3ccc4c(c3)OCO4)oc(=O)c2cc1OC | i | i | i | i | nt | i | nt
COc1ccccc1N1CCN(C(=O)c2ccc3nc(-c4ccco4)c(-c4ccco4)nc3c2)CC1 | i | 41 | nt | i | i | i | i
COC(=O)CCCC(=O)N1CCCC(C(=O)c2ccc(OC)cc2C)C1 (stereo not given) | i | i | i | i | i | i | nt
COc1ccc(C2(O)CCN(CC(=O)Nc3nc(-c4ccccc4)cs3)CC2)cc1 | i | 52 | i | i | i | i | 43
CCOC(=O)C1CCN(S(=O)(=O)c2ccc3c(c2)CC(C)N3C(=O)C2CC2)CC1 (stereo not given) | i | 40.4 | i | i | i | i | 48.8
CCn1c(=O)c([N+](=O)[O-])c(Cl)c2ccccc21 | i | 77.5 | nt | i | i | i | 78.8
Cc1ccc(C(=O)/C=C/c2ccc3c(c2)OCCO3)c(O)c1 | i | 52.1 | i | i | i | i | 51.5
CCOC(=O)c1cnc2c(C(F)(F)F)cccc2c1N1CCN(C)CC1 | i | i | i | i | i | i | nt
CN(C)/C=C(/C(=O)c1ccccc1)n1cncn1 | i | i | i | i | i | i | nt
O=[N+]([O-])c1ccc(S(=O)(=O)NN=Cc2ccc(Cl)c(Cl)c2)cc1 | nt | nt | i | nt | nt | nt | nt
O=C(CNS(=O)(=O)c1ccc(Br)s1)NCC1COc2ccccc2O1 (stereo not given) | i | 61 | nt | i | i | i | 49
Cc1scc(C(=O)N/N=C/c2ccc(OCC(C)C)cc2)c1C | i | 44.0 | i | i | i | i | i
CNc1nc(N)c([N+](=O)[O-])c(Nc2ccccc2OC)n1 | i | 44 | i | i | i | i | 52
COc1ccc(NC(=O)Cn2nc(C(F)(F)F)c3c2CCCC3)c(OC)c1 | i | i | nt | i | i | i | nt
COC(=O)CCN(Cc1ccccc1)S(=O)(=O)c1ccccc1Br | nt | i | i | i | nt | i | nt
CC(=O)Nc1sc(C)c(C)c1C(=O)OCC(=O)N(CCC#N)c1cc(C)cc(C)c1 | i | i | nt | i | nt | i | nt
CC(=O)Cc1nsc(NC(=O)c2ccccc2Cl)n1 | i | 50.8 | i | i | nt | i | i
O=C(/C(=N/N=C/c1ccc(O)c(O)c1O)c1ccccc1)c1ccccc1 | i | 45 | i | i | i | i | i
Cc1ccc(N=Cc2c(O)n(-c3nccs3)c(=O)c3ccccc23)cc1 | i | 41 | i | i | i | i | i
Oc1cccc2c(NC(=S)Nc3ccc(SC(F)F)cc3)cccc12 | i | 52.1 | i | i | i | i | 41.7
